Source: PubChem BioAssay AID1724 (National Center for Advancing Translational Sciences (NCATS), 2009)
Records with an inconclusive call do not appear. Calls of active or inactive are those of the source. Calls follow the shape of the dose curve; as a rule, active = well fitted inhibition curve with a large enough effect; inconclusive = small, poorly fitted or top-dose-only effect, or effect the other way; inactive = no such curve, though single readings can be large or run the other way.

Test: Confirmation Concentration-Response Assay for Inhibitors of the ERK Signaling Pathway using a Homogeneous Screening Assay
Settings: HEK293 cells, hormone-stimulated phospho-ERK AlphaScreen; series mostly up to 40.9 µM
Excerpt: qHTS Assay for Inhibitors of the ERK Signaling Pathway using a Homogeneous Screening Assay
NIH Chemical Genomics Center [NCGC]
NIH Molecular Libraries Screening Centers Network [MLSCN]
Assay Submitter (PI): Dr. Wei Zheng, NCGC/NIH
The Ras/extracellular-signal-regulated kinase (ERK) mitogen activated protein (MAP) kinase signaling pathway (ERK1/2 cascade) plays is a key role in transmitting signals from the cell surface to the nucleus (Nishida and Gotoh 1993; Chang and Karin, 2001). The cascade is initiated by the small G-protein Ras, which recruits Raf […], where activation occurs. Alternatively, this pathway can be activated by elevating intracellular cAMP.
Activation of the ERK pathway is essential in increased cell division and cell survival. Sustained and constitutive activation of the ERK pathway, however, has been linked to uncontrolled cell proliferation, increased cell survival, and tumor progression. Thus, the ERK has been as an attractive target for cancer chemotherapy in the past few years (Sebolt-Leopold and Herrera, 2004). Given its physiological and pathological importance, assessment of ERK phosphorylation has been broadly performed in both basic research and drug discovery. Most assays for the measurement of ERK phosphorylation use the antibody-based detection methods, such as western blot and ELISA. These assays require multiple reagent additions with cell wash steps and are not suitable for high-throughput screening.
The current cell-based ERK phosphorylation assay was performed using AlphaScreen platform. AlphaScreen is a two bead-based proximity-dependent chemical energy transfer luminescent assay platform. The assay reagents (ERK SureFire(TM) kit) were supplied from TGR BioSciences (Australia). In the presence of specific antibodies, phosphorylated ERK will bring "donor" and "acceptor" beads to a proximity range (<200 nm), and subsequently lead a chemical luminescent reaction upon exciting donor beads with 680 nm laser. To exclude the assay-related false positives, we used a biotinylated rabbit IgG to perform counter-screen. The biotinylated antibody mimics the phosphorylated ERK1/2 for bringing streptavidin coated beads and protein-A coated beads to a proximity range for the AlphaScreen detection.
NCGC Assay Protocol Summary:
HEK293 cells stably expressing type-1 vasopressin receptor (V1b) were maintained in DMEM medium (Invitrogen, Carlsbad, CA) at 37C under a humidified atmosphere containing 5% CO2 and 95% air. The medium contained 10% FBS, 2 mM L-glutamine, non-essential amino acid, pyruvate and 50 U/ml penicillin and 50 ug/ml streptomycin (Invitrogen). The aliquots of frozen cells were stored at -135C and used for the compound screening. All compounds were screened as titrations from 0.6 nM to 46 uM final concentration. Vasopressin was used to stimulate the ERK phosphorylation pathway. The ERK phosphorylation in cells was determined using an AlphaScreen assay kit provided by PerkinElmer. Data were normalized to the controls for basal activity (DMSO only) and 100% activation (25 nM vasopressin). AC50 values were determined from concentration-response data modeled with the standard Hill equation.
(1) Seed 4 ul/well of resuspended frozen HEK293 cells containing 2000 cells in white 1536-well plates for overnight with 1% FBS at 37C under a humidified atmosphere containing 5% CO2 and 95% air.
(2) Add 23 nL compounds in DMSO solution. The final titration was 0.6 nM to 46 uM.
(3) Incubate at 37C for 30 min.
(4) Dispense 0.5uL vasopressin (25 nM in final)
(5) Incubate at 37C for 5 min.
(6) Dispense 0.5uL of 1:2 diluted 5x lysis buffer.
(7) Incubate at 37C for 10 min.
(8) Dispense 1.5uL of mixture of activation buffer and reaction buffer with AlphaScreen beads (streptavidin donor beads and protein-A acceptor beads, 10 ng/well for each).
(9) Incubate at room temperature for 5 hr.
(10) Detect the assay plate in an EnVision plate reader (PerkinElmer) using the AlphaScreen detection mode.
[…]

Potency, active:
COC(=O)c1cc(-c2ccc(OC)c(OC)c2)on1 7.08 µM
COc1ccc(N=C2C(=Nc3ccc(OC)cc3)N(c3ccc(N(C)C)cc3)C(=S)N2c2ccc(OC)cc2)cc1 5.62 µM
COc1ccc(N=C2C(=Nc3ccc(OC)cc3)N(c3ccc(OC)cc3)C(=S)N2C)cc1 15.8 µM
O=C(Nc1ccc(-c2cn3ccsc3n2)cc1)c1ccc(F)c(S(=O)(=O)N2CCOCC2)c1 12.6 µM
O=S(=O)(c1ccccc1)N1CCN(c2cc(-c3ccccc3)nc3ncnn23)CC1 31.6 µM
COc1ccc(N=C2C(=Nc3ccc(OC)cc3)N(c3ccccc3)C(=S)N2C(=O)c2ccc(Cl)cc2)cc1 3.16 µM
CN(C)c1ccc(Nc2c3c4c(cccc4n(C)c2=O)C(=O)c2ccccc2-3)cc1 14.1 µM
COc1ccc(C(=O)OC(COc2ccccc2)Cn2ccnc2)cc1 (configuration not stated) 15.8 µM
CC1(C)OC(c2ccccc2)=C/C(=C/C=C2C(=O)c3ccccc3C2=O)O1 14.1 µM
Cc1nc2ccccc2c2oc(C(=O)N3CCc4ccccc4C3)cc12 25.1 µM

Potency, inactive:
COc1cc2ncnc(Nc3cccc(Cl)c3)c2cc1OC
COc1ccc(C(=O)Nc2cccc(C(C)=O)c2)cc1S(=O)(=O)N1CCOCC1
C/C(=N\Nc1nnc(-c2ccccc2)c(-c2ccccc2)n1)c1cccc([N+](=O)[O-])c1
Cc1cc(-c2ccccc2)n(-c2cc(N/N=C/c3ccccc3O)ncn2)n1
Cc1ccc(NNc2c(C)nc3ccccc3nc2=O)cc1
c1ccc(Oc2nc(NCc3ccco3)nc(NCc3ccco3)n2)cc1
CCCNc1ncnc2sc(C)c(C)c12
Cc1noc(NS(=O)(=O)c2ccc(NC(=O)COc3ccc(Cl)cc3Cl)cc2)c1C
O=C1c2ccc(O)c(O)c2C(=O)c2c(O)ccc(O)c21
CCN(C1CCCCC1)S(=O)(=O)c1ccc(S(=O)(=O)NCc2ccncc2)cc1
Cc1sc2ncnc(Sc3nnnn3-c3ccc(Cl)cc3)c2c1C
CC(=O)N1CCC(=NNc2nc3ccccc3s2)CC1
